Screening results (PubChem BioAssay)
ERAP1 inh = human ERAP1 aminopeptidase inhibitors, primary screen, biochemical, single point, plate reader; 0.15% of 340,000 active; recombinant ERAP1, Leu-AMC fluorescence, 60 min; inhibition, % at 10.7 µM; AID 652197, 2013;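 active = mean replicate inhibition of at least 30%, or all replicates individually reaching that 30% level; inactive = mean below 30% and not every replicate reaching it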;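 note: 0% = neutral control wells and 100% = L-leucinethiol positive control wells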
FGF22 binding = binders of human FGF22 protein, primary screen, FGF22 synaptogenesis inhibitor project, biophysical, thermal shift, single point | 1.5% of 340,000 active | recombinant FGF22 thermal shift, SYPRO orange fluorescence; percent of sucrose octasulfate shift, DMSO zero | AID 651658, 2012 | activity (Tm shift, normalised), % at 9.99 µM | Fibroblast growth factor 22 (Homo sapiens), Q9HCT0;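 active = mean Tm shift, scaled 0 neutral to 100 positive control, at about 1.3% or above, every replicate too, limit read from the data; inconclusive = no clear call, values can overlap the other calls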
DENV2 CPE rescue = inhibitors of DENV2 cytopathic effect, primary screen, cell-based, plate reader, single concentration; CPE inhibition, % at 9.99 µM; 1.7% of 350,000 active; DENV2-infected cells, cytopathic effect rescue; in the data active = CPE inhibition above about 20%, passing the limit was not always enough; inconclusive = no clear call, values can overlap the other calls; tested in BHK-21 cells;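 note: 0% = median of neutral control wells and 100% = median of positive control wells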
MLL AF4-AF9 inh = inhibitors of AF4 peptide binding to AF9, primary screen, biochemical, AlphaScreen, biotin-AF4 peptide, FLAG-AF9, single point. Protein AF-9 (Homo sapiens), P42568. inhibition, % at 10 µM. 0.47% of 350,000 active. AID 651704, 2012;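 active = every replicate reaching a set inhibition limit, whatever the replicate mean, cut at about 25% in these data; inconclusive = mean inhibition reaches that limit but some replicates miss it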;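 note: 0% = plate neutral control median and 100% = total signal loss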
RAD52 anneal inh = RAD52 DNA annealing inhibitors, primary screen, biochemical, FRET, single point, set 2; DNA repair protein RAD52 homolog (Homo sapiens), P43351; recombinant RAD52 DNA annealing, FRET fluorescence; inhibition, % at 18.7 µM; 0.46% of 360,000 active; AID 651710, 2012;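 active = every replicate showing at least 50% inhibition; inconclusive = mean inhibition at least 50% but not in every replicate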
Target sequence (P43351 whole entry, looked up): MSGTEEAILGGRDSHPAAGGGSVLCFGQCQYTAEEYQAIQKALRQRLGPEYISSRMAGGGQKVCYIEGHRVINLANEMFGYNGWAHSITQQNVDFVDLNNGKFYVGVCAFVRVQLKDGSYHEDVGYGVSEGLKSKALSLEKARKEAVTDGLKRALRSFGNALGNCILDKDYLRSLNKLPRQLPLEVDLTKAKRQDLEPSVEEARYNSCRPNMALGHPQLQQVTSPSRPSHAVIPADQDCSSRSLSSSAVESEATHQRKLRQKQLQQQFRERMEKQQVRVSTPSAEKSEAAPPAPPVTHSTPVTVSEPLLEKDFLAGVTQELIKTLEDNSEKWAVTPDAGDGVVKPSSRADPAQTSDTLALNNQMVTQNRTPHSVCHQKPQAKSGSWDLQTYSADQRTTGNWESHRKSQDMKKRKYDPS
* = called active by the depositor; ? = inconclusive; · = not tested or not shown; ! = a repeat was not active. Only some compounds are listed: those with a hit (about 4% of all), similar ones and a draw of the others.

SMILES	ERAP1 inh	FGF22 binding	DENV2 CPE rescue	MLL AF4-AF9 inh	RAD52 anneal inh
Cc1cc(C)n2nc(C(=O)Nc3ccc(N4CCOCC4)cc3)nc2n1	59.4*	·	·	·	12.4
C[C@H]1CN([C@@H](C)CO)C(=O)c2cc(NC(=O)Nc3ccc(F)cc3)ccc2O[C@@H]1CN(C)C	0.0	-0.3	26.2*	-0.9	8.7
Fc1ccc(F)c(C2=NNC(=Nc3ccccc3F)SC2)c1	-2.6	-0.2	86.4*	1.7	-26.6
CCC1=C(OC(=O)N(CC)CC)N2C(=O)OC(=NCC3CC3)[C@]2(C)[C@H]2C1=CC[C@H]1C(=O)NC(=O)[C@H]12	-0.8	-0.2	46.4*	0.5	-6.9
O=C(Nc1cc(F)ccc1F)N1CC(=O)N2[C@@H](CO)[C@H](c3ccc(/C=C/c4ccccc4)cc3)[C@@H]2C1	-0.4	·	-16.8	9.4	-32.8
O=C(NC1CCCC1)c1ccc(CSc2nc3ccncc3n2Cc2ccc(F)cc2)cc1	4.4	0.0	3.8	2.0	-13.2
Cc1ccccc1S(=O)(=O)N[C@H]1CC[C@H](CCNS(=O)(=O)c2cccc(F)c2)O[C@H]1CO	0.0	-0.6	-2.3	-1.1	-0.6
COc1ccc(NC(=O)N(C)C[C@H]2Oc3ncc(C#CC(C)C)cc3C(=O)N([C@@H](C)CO)C[C@H]2C)cc1	-0.7	0.8	38.9*	-0.8	1.3
Cc1cccc(C(=O)NNS(=O)(=O)c2ccccc2)c1O	2.8	43.0*	-2.5	0.0	1.5
COc1ccc(CN2CCC(C)=CC2C)cc1 (stereo not given)	3.0	-0.3	-1.7	10.2	16.2
CO[C@H]1CN(C)C(=O)c2cc(NC(=O)NC(C)C)ccc2OC[C@H](C)N(S(C)(=O)=O)C[C@H]1C	1.1	0.0	-8.6	-9.6	4.2
CC1=NOC(=O)/C1=C\c1ccc(-c2ccc(Br)cc2C(=O)O)o1	37.6*	1.1	-9.8	-2.9	-38.6
CC(C)NC(=O)N(C)C[C@H]1OCCCC[C@@H](C)Oc2ccc(N(C)C)cc2C(=O)N([C@H](C)CO)C[C@H]1C	-2.0	-1.4	-1.6	4.5	-32.7
C/C=C(\C)C(=O)Nc1cccc(C2=NOC3(C2)C[C@@H](C(N)=O)N(C(=O)/C(C)=C/C)C3)c1 (stereo not given in full)	-1.7	0.1	30.2*	-2.1	-14.7
COc1cc2c(cc1OC)CN(C(=O)CCOc1ccccc1C)CC2	0.3	-0.3	44.1*	-7.8	-22.6
CC(=O)c1ccc(OC2(C)CCN(Cc3ccc4ccccc4c3)C2)cc1 (stereo not given)	3.3	-0.2	116.8*	2.2	-24.9
COc1ccc(NC(=O)N(C)C[C@H]2Oc3ncc(C#CC(C)C)cc3C(=O)N([C@H](C)CO)C[C@@H]2C)cc1	0.7	-0.2	-4.5	0.1	16.3
O=C(CNC(=O)c1ccccc1)OCc1nc2ccccc2s1	-2.3	43.3*	-8.3	-1.3	-0.6
O=C(CN1CCc2ccccc2C1)NC1CCCC1	-2.3	43.1*	-1.5	-7.8	-5.3
COc1ccc2c3c([nH]c2c1)[C@@H](CO)N(C(=O)c1cccc(F)c1)CC31CCN(C(=O)c2cccc(F)c2)CC1	0.6	-0.1	21.7*	6.9	13.1
COc1cccc(NC(=S)/C(=C(\[O-])c2cc(C)n(-c3ccccc3F)c2C)[n+]2ccc(N(C)C)cc2)c1	-0.5	43.4*	-5.0	20.9	-3.0
c1ccc(-c2cn(CC3CCCCC3)nn2)cc1	1.5	0.0	-12.5	-1.5	-1.2
C[C@@H]1CCCCO[C@H](CN(C)S(=O)(=O)c2cccs2)[C@@H](C)CN([C@H](C)CO)C(=O)c2cc(NS(=O)(=O)c3ccc(Cl)cc3)ccc2O1	-0.2	1.6*	18.8	-2.5	-13.4
CCC(=O)Nc1ccc2c(c1)C(=O)N(C)[C@@H]1CC[C@H](CC(=O)N[C@@H](C)c3ccccc3)O[C@H]1CO2	1.4	0.1	62.2*	-1.0	0.6
O=C(NNC(=S)Nc1ccc(F)c(Cl)c1)c1ccccc1Br	-1.2	2.1*	-4.3	2.9	-17.5
